In the library only some 8.5% were active in any assay of this set; here they are far more common.
Sfp PPTase inh = qHTS Assay for Inhibitors of Bacillus subtilis Sfp phosphopantetheinyl transferase (PPTase); hit rate 3.5% among 310,000; Biochemical Sfp PPTase activity, qHTS; Potency, µM, for inactives: largest response in the series, negative = inhibition, usual class: inhibitors; AID 1490, 2009; 4'-phosphopantetheinyl transferase ffp (Bacillus subtilis), Q9F4F7; active = well fitted curve in the direction sought with a large enough effect; inconclusive = small, poorly fitted or top-dose-only effect, or another doubt; inactive = no such curve, though single readings can be large; an effect the other way counts as inactive or inconclusive;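 also: the enzyme is Sfp with the accession as filed and its product quenches rhodamine fluorescence; potency is read from the fitted curve at half-maximal effect; 0% = enzyme reaction without inhibitor and -100% = no enzyme wells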
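Buffer: 50 mM Hepes-Na pH 7.6, 10 mM MgCl2, 0.01% Nonidet P-40, 0.01% BSA. Enzyme 15 nM, pre-exposed to compound 15 min; substrates then added and fluorescence change tracked over 30 min.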
ALDH1A1 inh = qHTS Assay for Inhibitors of Aldehyde Dehydrogenase 1 (ALDH1A1) | Aldehyde dehydrogenase 1A1 (Homo sapiens), P00352 | Purified ALDH1A1, NADH fluorescence, propionaldehyde substrate | Potency, µM (top dose mostly 75.3 µM), for inactives: at the top dose activity, negative = inhibition, most hits filed as inhibitors | hit rate 7.3% among 220,000 | AID 1030, 2008;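 also: potency is read from the fitted curve at half-maximal effect; plate controls were no enzyme wells and a reference inhibitor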
RGS12 GoLoco inh = qHTS Assay for Inhibitors of RGS12 GoLoco Motif Activity (Red Fluorophore); Guanine nucleotide-binding protein G(i) subunit alpha-1 (Homo sapiens), P63096; hit rate 0.44% among 230,000; Gai1:RGS12 GoLoco peptide FP, rhodamine, 10 min; Potency, µM (series often up to 61.6 µM), inactives show at the highest dose activity, negative = inhibition, hits mostly inhibitors; AID 880, 2007; active = well fitted inhibition curve with a large enough effect, not every such curve was filed as active; inactive = no such curve, though single readings can be large or run the other way; also: potency is read from the fitted curve at half-maximal effect; nearly all actives have a fitted effect of over 30% in size
FBPA coupling cs = qHTS Assay for Inhibitors of Fructose-1,6-bisphosphate Aldolase from Giardia Lamblia: Coupling assay counterscreen | coupling enzyme system counterscreen, AmpLite Red fluorescence | activity change, negative = inhibition, % at 58.2 µM, hits read low | hit rate 0.67% among 290,000 | AID 2472, 2010; in the data active = activity change below about -30%
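Counterscreen lacking aldolase: glyceraldehyde-3-phosphate coupling-enzyme reagent preincubated 10 min at RT with compound (at 57.5 uM final), then substrate/coupling system with AmpLite Red added; fluorescence read at 525/598 nm after 20 min RT.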
NPSR antagonist = qHTS Assay for Antagonists of the Neuropeptide S Receptor: cAMP Signal Transduction; Q6W5P4; CHO-NPSR cells, cAMP TR-FRET, antagonist mode; Potency, µM (titrated, usually from 38.3 µM), for inactives: top-dose activity change, negative = inhibition, usual class: inhibitors; hit rate 1% among 220,000; AID 1461, 2008; active = well fitted curve in the direction sought with a large enough effect; inconclusive = small, poorly fitted or top-dose-only effect, or another doubt; inactive = no such curve, though single readings can be large; an effect the other way counts as inactive or inconclusive; also: potency is read from the fitted curve at half-maximal effect; nearly all actives have a fitted effect of over 50% in size
Target sequence (Q6W5P4 whole entry, looked up): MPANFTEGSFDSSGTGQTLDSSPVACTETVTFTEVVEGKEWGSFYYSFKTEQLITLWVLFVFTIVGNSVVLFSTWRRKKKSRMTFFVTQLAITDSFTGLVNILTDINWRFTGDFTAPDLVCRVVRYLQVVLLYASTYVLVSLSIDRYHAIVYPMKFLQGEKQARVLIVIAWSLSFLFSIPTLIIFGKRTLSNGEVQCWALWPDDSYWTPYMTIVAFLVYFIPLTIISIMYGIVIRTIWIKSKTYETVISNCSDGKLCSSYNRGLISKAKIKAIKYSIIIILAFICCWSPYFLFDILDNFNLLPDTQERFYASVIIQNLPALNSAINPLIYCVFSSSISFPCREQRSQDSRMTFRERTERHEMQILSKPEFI
JMJD2E inh = qHTS Assay for Inhibitors of Human Jumonji Domain Containing 2E (JMJD2E). Lysine-specific demethylase 4E (Homo sapiens), B2RXH2. JMJD2E catalytic domain, FDH-coupled NADH fluorescence (FDH is formaldehyde dehydrogenase). Potency, µM (series often up to 57.1 µM), for the others: at the highest dose activity change, negative = inhibition, most hits filed as inhibitors. hit rate 1.6% among 230,000;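 also: potency is read from the fitted curve at half-maximal effect; 0% = wells with enzyme and -100% = buffer wells without enzyme; nearly all actives have a fitted effect of over 50% in size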
Target sequence (B2RXH2 1-337 limits assumed): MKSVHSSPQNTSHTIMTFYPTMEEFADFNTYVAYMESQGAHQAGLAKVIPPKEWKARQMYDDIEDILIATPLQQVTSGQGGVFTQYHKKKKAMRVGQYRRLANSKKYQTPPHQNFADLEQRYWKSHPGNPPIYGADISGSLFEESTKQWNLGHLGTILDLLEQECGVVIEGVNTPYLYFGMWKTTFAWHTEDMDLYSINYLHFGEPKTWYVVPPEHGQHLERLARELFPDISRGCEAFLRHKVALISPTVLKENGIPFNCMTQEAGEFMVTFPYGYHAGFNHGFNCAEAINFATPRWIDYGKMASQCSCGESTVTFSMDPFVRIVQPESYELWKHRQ
* = called active by the depositor; u = inconclusive; x = no result shown; ! = a repeat was not active; [ ] = dose if it differs, or a comment. Unless noted, calls follow the shape of the dose curve; as a rule, active = well fitted inhibition curve with a large enough effect (not every such curve was filed as active); inconclusive = small, poorly fitted or top-dose-only effect, or another doubt; inactive = no such curve, though single readings can be large or run the other way. Unless noted, % is scaled to controls: 0 for no effect and ±100 for the full control effect.

SMILES | Sfp PPTase inh | ALDH1A1 inh | RGS12 GoLoco inh | FBPA coupling cs | NPSR antagonist | JMJD2E inh
COc1ccc(C(=O)Oc2ccc(C(=S)N3CCOCC3)cc2)cc1 | 22µM* | 7.1µM* | 6% | 1 | -1% | u
CC(C)(CNC(=O)Cc1ccc(Br)cc1)N1CCOCC1 | 10% | x | x | 0 | x | x
N#C/C(=N\Nc1ccc(S(=O)(=O)N2CCCCCC2)cc1)C(N)=S | u | 8.9µM* | 20% | 5 | -33% | 2%
Cc1cccc(N2C(=O)CC(Sc3ccccc3C(=O)O)C2=O)c1 (stereo not given) | 56µM* | 5µM* | -14% | 1 | 26% | 3%
CCC1=C2CC[C@H]3C(=O)N(CC)C(=O)[C@H]3[C@H]2[C@@]2(C)C(=O)N(CC(=O)OC)C(=O)N2C1=O | 1% | 18µM* | -34% | -2 | x | -12%
CC(C)C(=O)Nc1ccccc1N1CCN(S(C)(=O)=O)CC1 | 19% | -9% | -1% | 0 | -2%[46.1 µM] | 8%
O=C(CSc1nnc([C@@H]2CCCN2)o1)c1ccc(Cl)cc1 | -22% | 22µM* | 9% | 1 | 0%[46.1 µM] | -5%
CCn1c(SCC(=O)N2CCCCC2)nc2c(c1=O)SCC2 | 3% | x | x | 0 | x | x
CC(=O)Nc1ccc(S(=O)(=O)NCCCc2ccccc2)cc1 | 13% | x | x | 1 | x | x
CC(=O)/C(=N\Nc1ccccc1)Sc1nncn1C | 20µM* | -6% | -12% | -1 | 21% | -2%
Cc1noc(C)c1-c1ccc2ncnc(NCC3CCN(C)CC3)c2c1 | 11% | x | x | -4 | x | x
O=C(OCn1ncc(Cl)c(Cl)c1=O)c1cccc(C(F)(F)F)c1 | 13% | 0.63µM* | -9% | 6 | u | 3%
C=C(C)CSc1nc(N)c(C#N)c(-c2ccc(C)cc2)c1C#N | -27% | 10µM* | 4% | -1 | -18%[46.1 µM] | -13%
CCc1noc(C)c1C(=O)OCC(=O)c1ccccc1OC | -20% | x | x | 1 | x | x
O=C(/C=C/c1ccc(Cl)cc1Cl)N(Cc1ccccc1)C1CCS(=O)(=O)C1 (stereo not given) | 0% | 2.2µM* | -6% | -3 | 0% | -4%
COc1ccc2c(c1)O[C@@H](c1cccc(C(F)(F)F)c1)[C@H](OC(=O)N[C@H](C)C1CCCCC1)C2=O | 2% | 12% | 2% | 1 | x | 4%
CC(C)CC(CSc1ccc(Br)cc1)N1CCN(CC(C)C)CCC1=O (stereo not given) | -9% | x | x | 0 | x | x
CCOC(=O)CC1(NC(=O)c2cc(COc3cccc(OC)c3)on2)CCCCC1 | -12% | x | x | 0 | x | x
Cc1ccc(S(=O)(=O)/N=C2\C=C(Nc3cccc(C(=O)O)c3)C(=O)c3ccccc32)c(C)c1 | -19% | x | x | -43* | x | x
Cc1cc(-c2ccc(N=Nc3ccc4c(S(=O)(=O)O)cc(S(=O)(=O)O)c(N)c4c3O)c(C)c2)ccc1N=Nc1ccc2c(S(=O)(=O)O)cc(S(=O)(=O)O)c(N)c2c1O | 10µM*! | u | 29% | -38* | x | u
Cc1cc(C(=O)CCl)c(C)n1CCc1ccccc1 | 20µM* | 0.032µM* | -2% | 2 | -56% | u
CCOC(=O)C(C)Sc1nc2c(c(-c3cccs3)c1C#N)CCC2 (stereo not given) | 50µM* | u | 18% | 3 | u | 5%
O=C(NC(NC(=S)Nc1ccc(Cl)c(Cl)c1)C(Cl)(Cl)Cl)c1ccco1 (stereo not given) | u | 7.1µM* | 14% | 0 | u | -9%
O=C(Nc1cc(S(=O)(=O)Nc2ccc(Cl)cc2)ccc1O)c1ccc(S(=O)(=O)N2CCCCCC2)cc1 | 3.2µM* | 3.2µM* | -8% | 6 | -37% | -19%
O=C(NCc1ccccc1F)C1CCCN(S(=O)(=O)c2ccc(-n3cnnn3)cc2)C1 (stereo not given) | 7% | x | x | 0 | x | x
SMILES | Sfp PPTase inh | ALDH1A1 inh | RGS12 GoLoco inh | FBPA coupling cs | NPSR antagonist | JMJD2E inh
CCN(CC)CCCCC1CCN(CC(=O)N2c3ccccc3C(=O)Nc3cccnc32)CC1 | 13% | 2% | -2% | 7 | x | 18%
CCN(CC)S(=O)(=O)c1ccc2c(c1)nc(CCC(=O)OCC(=O)Nc1c(F)cccc1F)n2C | -17% | 10µM* | 20% | 2 | -12% | -3%
O=C(OCc1ccc2c(c1)OCO2)c1cccc(S(=O)(=O)N2CCCCC2)c1 | 4% | 7.1µM* | 3% | 1 | -17%[46.1 µM] | -4%
CCCn1c(=O)c(C(=O)NCCc2ccc(Cl)cc2)c(O)c2ccccc21 | -11% | x | x | -2 | x | x
CCc1ccc2c(O)c3c(cc2c1C(=O)OC)C(=O)c1c(O)ccc(O)c1C3=O | -27% | 5% | 38% | -17 | x | 2.8µM*
O=C(Nc1cc(S(=O)(=O)N2CCOCC2)ccc1N1CCCCC1)c1cc(-c2ccccn2)nc2ccccc12 | 13µM* | 7.1µM* | -1% | 4 | -34% | u
Cc1cccc(C)c1NC(=O)c1cccc(N2C(=O)C3CCC(C)CC3C2=O)c1 (stereo not given) | 11% | x | x | 3 | x | x
C[n+]1ccccc1C1CCCC/C1=N\NC(N)=S (stereo not given) | -6% | -2% | 10µM* | -1 | 13% | -15%
Clc1ccc(OCc2nn3c(-c4ccncc4)nnc3s2)cc1 | 13% | 0% | 7% | 1 | -9%[46.1 µM] | -8%
C[C@@]12CC[C@@H]3[C@H](CCC4=CC(=O)CC[C@]43C)[C@@H]1CC[C@@H]2C(=O)Cn1cnc2c(=S)nc[nH]c21 | x | -1%[13.5 µM] | 9%[14.2 µM] | x | x | x
Cc1cc(C)c(OCC(=O)Nc2nc(-c3ccccn3)cs2)c(C)c1 | -3% | u | 14% | -7 | -19% | -18%
Cn1c(=O)c(-c2cc(F)cc(F)c2)nc2cnc(N3CCNCC3)nc21 | -1% | u | 0% | 2 | x | x
COc1cccc(C(=O)NC(=S)Nc2ccc(Cl)c(C(=O)O)c2)c1 | u | u | -11% | 17 | -15%[46.1 µM] | -5%
O=[N+]([O-])c1ccc(OC/C=C2\Oc3ccc([N+](=O)[O-])cc3C2N2CCOCC2)cc1 (stereo not given) | 2% | 25µM* | 6% | -2 | -17%[46.1 µM] | -2%

High-throughput results as filed in PubChem BioAssay.
